Compounds without any hit were thinned out: in the full panel of roughly 83,000, 20% have a hit.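 Negative percent growth values reflect cell death: -40 means 40% of the cells present at the start died, and -100 means all died.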 A number with no mark means an inactive call. Calls of active or inactive are those of the source. How the source made its calls: active means growth percent below 10; inactive means the rest.

The test system of this test is HCT-15 colon. The test can be described thus: NCI-60 one-dose screen, 48 h (100 = growth as untreated, 0 = no growth, -100 = all killed). The settings on record: 10 µM unless noted.
For the compound `COCCOc1ccc2ncc(C#Cc3cncc(C(=O)Nc4ccc(CN5CCN(C)CC5)c(C(F)(F)F)c4)c3)n2n1`, the growth is 0.122% (active).

On to `CCOC(=O)c1c(N)c(C#N)cn1Cc1ccc(Cl)cc1Cl`, for which the growth is 48.8%. The result for `Cc1ccc(Nc2nc(SC(C)C)nc(-c3ccccc3)c2C#N)cc1` reads 95.1%; that for `O=C(CSc1nc2ccccc2c(=O)n1-c1ccc(Cl)c(Cl)c1)Nc1ccc(S(=O)(=O)Nc2ccc(Cl)nn2)cc1`, 99.5%. `N#Cc1cnc2ccc(-c3cnc4n[nH]nc4c3)cc2c1N1CCc2cc(F)c(Cl)cc21`: the growth was 12.3%.

On to `CNC(=O)Nc1ccc(Nc2cc(-c3ccc(-n4cccn4)cc3)[nH]n2)c(C)c1`, for which the growth is 103%.

For `CN1CCN(Cc2ccc(NC(=O)c3cncc(C#Cc4cnc5ccc(N)nn45)c3)cc2C(F)(F)F)CC1`, the growth is 49.5%. The figure for `Cc1cc(=O)oc2cc(OCCCOc3ccc(/C=C/C(=O)Nc4ccc(Br)cc4)cc3)ccc12` is 82.3%.

In the case of `C/C(CC1(O)C(=O)Nc2ccccc21)=N\O` (stereo not given), the growth is 95.4%. The result for `Cc1ccc2c(n1)C(=O)C(Cl)=C(Nc1ccccc1C(=O)OC(C)(C)C)C2=O` reads -66.2% (active); that for `COc1ccc(/C=N\NC(=O)c2cnn(CC(O)c3ccccc3)c2N)cc1OCc1ccc(Cl)cc1` (stereo not given), 70.5%; that for `NC(N)=NS(=O)(=O)c1ccc(N=Nc2c(N)nn(-c3ccc([N+](=O)[O-])cc3[N+](=O)[O-])c2N)cc1`, 99.9%. For `COc1ccccc1Cn1cc(C#N)c(N)c1C(=O)c1ccc(Br)cc1`, the growth is 86.6%. For the compound `CC(=C(c1ccc(OCCN2CCCC2)cc1)c1ccc(OCCN2CCCC2)cc1)c1ccc(Cl)cc1`, the growth was -73% (active). For `CCN(CC)CCOc1ccc(C(=C(C)Cc2ccc(OC)cc2)c2ccc(OCCN(CC)CC)cc2)cc1`, the growth is 7.13% (active). The result for `Fc1ccc(-c2cn3c(-c4c[nH]c5ccc(Br)cc45)csc3n2)cc1` reads 77.8%; that for `CC1=C(C)C(=O)C(Nc2cccc(C(=O)OC(C)(C)C)c2)=CC1=O`, 60.4%. The figure for `CSc1ccc(/C(=N/N=C(N)N)c2ccc(Cl)cc2)cc1` is 3.54% (active); for `O=C(/C=C/Nc1ccc(S(=O)(=O)Nc2ncccn2)cc1)c1ccc(N=Cc2c(O)[nH]c3ccccc23)cc1` it is 104%; for `N#Cc1c(-c2cccs2)cc(-c2cnccn2)nc1SCC(=O)N/N=C/c1cccs1` it is 62.8%. The result for `O=S(=O)(NCCCNc1nccc(-c2[nH]c(-c3ccccc3)nc2-c2ccc(F)c(O)c2)n1)c1ccccc1` reads 101%. Turning to `CC1(C)CC[C@]2(C(=O)NCCCCCCN(CCCN)CCCN)CC[C@]3(C)C(=CC[C@@H]4[C@@]5(C)CC[C@H](O)C(C)(C)[C@@H]5CC[C@]43C)[C@@H]2C1`, the growth was 105%. The figure for `CCOC(=O)c1c(NCC(=O)Nc2cccc([N+](=O)[O-])c2)sc(C(C)=O)c1C` is -6.35% (active); for `O=c1oc2ccc(-c3ccc(F)cc3F)cc2c(=O)n1-c1ccc(Br)cc1F` it is 47.4%. The figure for `Cc1ccc2c(n1)C(=O)C(Cl)=C(Nc1cccc(C(=O)OC(C)(C)C)c1)C2=O` is 47.1%; for `C/C(=C(\c1ccc(O)cc1)c1ccc(OCCN2CCCCCC2)cc1)c1ccc(Cl)cc1` it is -88.7% (active).

As for `CC1=C(C)C(=O)C(Nc2cccc(C(F)(F)F)c2)=C(Br)C1=O`, the growth was 82.7%.

For the compound `CC(C)C(/C=C/c1[nH]ncc1-c1cc(Cl)ccc1O)N1CCOCC1` (stereo not given), the growth is 94.9%. The figure for `Fc1cccc(Cl)c1/C=N/Nc1nc(N/N=C/c2c(F)cccc2Cl)nc(N2CCCCC2)n1` is 3.94% (active); for `COc1ccc(C2C(C#N)=C(/N=C/c3ccc(Cl)cc3)Oc3c2sc2c(C)cccc32)cc1` (stereo not given) it is 18.8%.

As to `O=C(CCCCCCNC(=O)C(O)(O)C(F)(F)F)Nc1ccc(Cl)cc1`, the growth is 39.1%. The figure for `O=C1C(SCc2ccccc2)=C(Cl)CN1c1ccc(Cl)cc1` is 88.6%; for `Cc1ccc(-c2nc(SCC(=O)c3ccccc3)nc(Nc3ccc(S(N)(=O)=O)cc3)c2C#N)cc1` it is 72.1%; for `O=C1C(N2CCN(c3ccccc3)CC2)=C(Cl)C(=O)c2ncccc21` it is 20.3%. For the compound `C#Cc1nc(C(=O)NCCCCCCC(=O)NO)cs1`, the growth is 41.3%. The result for `C[C@H](Nc1ncnc2ccc(-c3cnc(Cl)c(NS(C)(=O)=O)c3)cc12)c1ccccc1` reads -23.7% (active). The figure for `Cc1ccc(/C=N/Nc2nc(Nc3ccccc3)nc(Nc3ccc(S(N)(=O)=O)cc3)n2)cc1` is 53.5%. For the compound `Cc1ccc(S(=O)(=O)NCCCNc2nc(Nc3ccc(N4CCN(C)CC4)cc3)nc3ccsc23)cc1`, the growth is 3% (active). Consider `CC(C)=CCC[C@](C)(O)[C@H]1CC[C@]2(C)[C@@H]1CC[C@@H]1[C@@]3(C)CC[C@H](N)C(C)(C)[C@@H]3CC[C@]12C`, for which the growth is 20.3%. The figure for `NNc1nnc2nc(Nc3ccccc3)nc(Nc3ccc(S(N)(=O)=O)cc3)n12` is 100%.
